Data: PubChem BioAssay AID652040 (Broad Institute, 2013)
Potency and affinity values are given separately. The source made the active and inactive calls.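 The calls were made as follows: active = falling luciferase signal whose fitted half-maximal concentration is at most twice the top tested dose; inconclusive = flat inhibition between 30 and 70% or a poor curve fit; inactive = the rest.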

assay: off-target signal loss in HeLa-CEM21 co-culture – HeLa F-luc CTL cells, cherry-picked, counter-screen for HIV-1 Env fusion inhibitor project, dose response (AID 652040); settings: HeLa-F-luc CTL cells with CEM21, firefly luciferase counterscreen; series mostly up to 35 µM; activity change, negative = inhibition: at the top concentration;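 also: 0% = median of neutral control wells and -100% = doxycycline 40 µg/mL wells; more negative values mean stronger loss of luciferase signal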

| Structure (SMILES) | activity change, negative = inhibition |
| --- | --- |
| CC(c1nc2ccccc2c(=O)[nH]1)N(C)CCOc1ccc(Cl)cc1 (centres undefined) | 0.95% (inactive) |
| CC1CCC(C(C)C)C(OC(=O)Cn2c(-c3ccc(Cl)cc3)[n+](C)c3ccccc32)C1 (centres undefined) | 55.5% [at 8 µM] (inactive) |
| CCOC(=O)C1CCN(C(=O)c2ccc3c(c2)C(=O)N(c2ccccc2C)C3=O)CC1 | 3.39% (inactive) |
| Nc1nonc1C(=O)NCCNCc1cc(Br)ccc1OCc1ccccc1F | 101% (inactive) |
| c1csc(-c2csc3ncnc(NCCCN4CCOCC4)c23)c1 | -9.92% (inactive) |
| CCOc1ccc(C(=O)C2CCN(CC(=O)Nc3ccccc3N3CCOCC3)CC2)cc1 | -24.2% (inactive) |
| Cc1ccc(OCCN2CCN(c3ncnc4sc(C)c(C)c34)CC2)cc1 | -7.38% (inactive) |
| Cc1ccc(S(=O)(=O)N(C)c2ccc(C(=O)N3CCN(Cc4ccc5c(c4)OCO5)CC3)cc2)cc1 | -7.88% (inactive) |
| COc1ccc(-c2cc(C3CCN(c4cc(Cl)nc(N)n4)CC3)[nH]n2)cc1 | 4.58% (inactive) |
| C=CCOc1c(Br)cc(CNc2ccc(NC(=O)C(C)C)c(OC)c2)cc1OC | 3.89% (inactive) |
| CC(C)OCCCn1c(=S)[nH]c2ccc(N3CCOCC3)cc2c1=O | -1.01% (inactive) |
| COc1ccc(NS(=O)(=O)c2cccc(C(=O)NNC(=O)CNC(=O)c3ccc(C)cc3)c2)cc1 | 14.4% (inactive) |
| COc1ccc(/C(C)=N/NC(=O)c2cccc(S(=O)(=O)N3CCCC3)c2)c(O)c1 | 27.9% [at 8 µM] (inactive) |
| Cc1nc2sc(C(c3ccco3)N3CCC(Cc4ccccc4)CC3)c(O)n2n1 (centres undefined) | 36.4% (inactive) |
| O=C(NCCCc1nc2ccccc2[nH]1)c1ccco1 | 22% (inactive) |
| COc1ccc(OC)c(NC(=O)COc2ccc3c(c2)CCC3)c1 | 27.4% (inactive) |
| COc1ccc(CCNC(=O)C2CCCN(Cc3nc(-c4cccc(Cl)c4)oc3C)C2)cc1OC (centres undefined) | 29.1% (inactive) |
| Cc1oc(-c2ccc(Cl)cc2)nc1CN1CCCC(C(=O)NCc2cccnc2)C1 (centres undefined) | -6.13% (inactive) |
| COCCCNC(=O)c1sc2ncnc(N3CCc4ccccc4C3)c2c1C | -8.4% (inactive) |
| O=C(COc1ccc(-n2cnnn2)cc1)Nc1ccc(F)c(F)c1 | 7.45% (inactive) |
| COC(=O)[C@@]1(Cc2ccc(F)cc2)[C@H]2c3cc(C(=O)N(C)C)n(CCO)c3C[C@H]2CN1C(=O)c1ccccc1 | 15% (inactive) |
| O=C(CC1C(=O)NCCN1Cc1cccc(F)c1)NC1CCCCC1 (centres undefined) | 19.9% (inactive) |
| COc1ccc(N2CCN(C(=O)C3CCC(Cn4c(=S)[nH]c5ccccc5c4=O)CC3)CC2)cc1 (centres undefined) | -0.686% (inactive) |
| Cc1cc(Nc2cccc(C(F)(F)F)c2)cc(=O)n1-c1cccc(C(F)(F)F)c1 | 18.8% (inactive) |
